# PubChem BioAssay AID2472 (National Center for Advancing Translational Sciences (NCATS), 2010)
# Several values for one entry are separate records, joined by “and”; a condition that tells them apart may be missing. Identical values can stand only once. Hit rate of the full screen: of about 290,000 compounds, about 2,000 (0.69%) were called active. Cut-off read from the data, not from the text of the source: active = activity change below about -30%; inactive = the rest, inconclusive results apart. The entries come from a sample that favours actives as a whole. Where a structure was tested more than once in an assay, its records may differ in their call.
# Experiment: qHTS Assay for Inhibitors of Fructose-1,6-bisphosphate Aldolase from Giardia Lamblia: Coupling assay counterscreen
# Conditions: coupling enzyme system counterscreen, AmpLite Red fluorescence; at 58.2 µM (top of the series)
# Description: MLPCN Grant: MH085699-01 Assay Provider: Osnat Herzberg, University of Maryland NCGC Assay Overview: The objective of this project is to obtain compounds that inhibit Giardia lamblia growth. G. lamblia is a human pathogen which afflicts impoverished nations; it is the most common cause of outbreaks of diarrhea in the United States. During the course of our study of potential drug targets in Giardia, we have identified the Class II (Zn2+ functions in electrophilic catalysis) fructose-1,6-bisphosphate aldolase (FBPA) as an excellent candidate for drug targeting. FBPA is a key glycolytic pathway enzyme, essential for G. lamblia survival. The human FBPA belongs to the Class I aldolases, which have a different substrate binding site structure and a radically different catalytic mechanism (employing a lysine-Schiff base intermediate). Therefore, affinity-based or mechanism-based inhibitors of the Giardia FBPA are expected not to interfere with the catalytic function of the human FBPA. A glyceraldehyde-3-phosphate dehydrogenase/triose phosphate isomerase/NAD/arsenate coupled assay was adapted to the 1536-well HTP format for use in the primary screen. This was done by coupling it to a diaphorase/resazurin/resorufin reaction that can be monitored by fluorescence (excitation, 544 nm; emission, 590 nm). Compounds identified in this screen will be further evaluated by coupling the […]/triose phosphate isomerase/NADH assay to a phenazine methosulfate/tetranitroblue tetrazolium color reaction. False positives due to the dehydrogenases and diaphorase inhibition will be eliminated, and selectivity assay will triage inhibitors of mammalian triose phosphate isomerase and the Class I FBPA. G. lamblia FBPA inhibitors identified by the in vitro analyses will be examined for growth inhibition of Giardia trophozoites, and for cytotoxicity in human cells. This assay specifically addresses whether activity observed in the primary screen (AID 2451) is related to inhibition of the coupling assay used, as opposed to inhibition of aldolase. Actives in this assay are considered inconclusive for activity against aldolase.
# NCGC Assay Protocol: Step,Parameter,Value,Description 1,Coupling enzyme reagent,2 uL,glyceraldehyde-3-phosphate 2,Compound,23 nL,3.68 nM-57.5 uM final concentration 3,Time,10 min,RT Incubation 4,Substrate/detection Reagent,2 uL,Substrate + enzyme coupling system + AmpLite Red kit 5,Time,20 min,RT Incubation 6,Detector,525 nm/598 nm (Fluorescence),ViewLux Fluorescence Read (Read 1) Notes: 1,Medium-binding black solid-bottom Kalypsys plates. FRD or Kalypsys dispenser. 2,Compound Library (10 mM ,1:5 dilution). Pin-transferred for a [final] range of 3.68 nM-57.5 uM. 3,RT incubation 4,FRD or Kalypsys dispenser, 2 uL of reaction mixture. Bottle kept at 4C and covered in foil to protect from light. 5,RT incubation 6,ViewLux Protocol 1194; Excitation filter wheel A (525/20 Pol; BODIPY TMR FP), Emission filter wheel B (598/25 S; BODIPY TMR FP S). Keywords: Fructose-bisphosphate aldolase, FBPA , Giardia lamblia , Giardia, HTS, Inhibitors
# % is set by controls: 0 for no effect and ±100 for the full control effect.
row,Compound,"activity change, negative = inhibition"
1,C/C(CCc1c[nH]c2ccccc12)=N\O,-2.5% (inactive)
2,Nc1ccc(-c2ccc(N)c(N)c2)cc1N,3.84% (inactive)
3,N#Cc1cc(Br)c(O)c(Br)c1,2.57% (inactive)
4,C[C@]12O[C@H](C[C@@]1(O)C(=O)O)n1c3ccccc3c3c4c(c5c6ccccc6n2c5c31)CNC4=O,0.208% (inactive)
5,CCOC(=O)C(O)(c1ccc(NC(=O)c2ccco2)c(OC)c1)C(F)(F)F (stereo not given),-4.29% (inactive)
6,CC(=O)[O][Sn]([c]1ccccc1)([c]1ccccc1)[c]1ccccc1,-1.83% (inactive)
7,NCCc1c[nH]c2ccc(O)cc12,-9.84% (inactive) and -40.6% (active)
8,C[C@H]1C/C=C/[C@@H]2[C@@H]3O[C@]3(C)[C@@H](C)[C@H]3[C@H](Cc4ccccc4)NC(=O)[C@]32OC(=O)O/C=C/[C@](C)(O)C1=O,1.28% (inactive)
9,CCCCCCCCCCCCN=C(N)N,-0.411% (inactive)
10,CO[C@H]1[C@@H](O)[C@@H](C)O[C@H](O[C@H]2[C@H](Oc3cccc4c(O)c5c(=O)oc6ccc(C)c7c(=O)oc(c34)c5c67)O[C@H](C)[C@H](O)[C@@H]2O)[C@@H]1O,-47.8% (active)
11,COc1cc(Cn2c(N)c(C(=O)NCc3ccco3)c3nc4ccccc4nc32)cc(OC)c1OC,-52% (active)
12,CCOC(=O)c1c(N)n(Cc2ccccc2)c2nc3ccccc3nc12,-2.59% (inactive)
13,C[C@@H]1C[C@H]2CC[C@H](O2)[C@H](C)C(=O)O[C@@H](C)C[C@@H]2CC[C@@H](O2)[C@@H](C)C(=O)O[C@H](C)C[C@H]2CC[C@H](O2)[C@H](C)C(=O)O[C@@H](C)C[C@@H]2CC[C@@H](O2)[C@@H](C)C(=O)O1,-0.707% (inactive)
14,CN(C)C[C@H]1CCCC[C@]1(O)c1cccc(O)c1,0.267% (inactive)
15,Cc1cccc2c(CCN)c[nH]c12,-2.64% (inactive)
